# Bioassay records as filed in PubChem.
# TbPYK inhibitor: T. brucei pyruvate kinase inhibition; TbPYK enzyme, Kinase-Glo Plus ATP luminescence, 45 min; Potency, µM (series often up to 76.8 µM), without a hit: at the top dose activity, negative = inhibition, hits mostly inhibitors; 0.12% of 410,000 active; further: potency means the concentration at half of the fitted maximal effect; on the % scale 0 is the no-effect control and ±100 the full control effect; nearly all actives have a fitted effect of over 50% in size
#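 ADP (130 uM final) triggers the TbPYK reaction after compound addition; incubation is 45 min at room temperature. Kinase-Glo Plus is then added and luminescence imaged. Normalized data are fitted to concentration-effect curves.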
# LmPK inh: LmPK (Leishmania mexicana) enzyme inhibition | Q27686 | purified LmPK, Kinase-Glo ATP luminescence, 1 h | Potency, µM (highest dose often 57.5 µM), inactives show top-dose activity change, negative = inhibition, actives largely listed as inhibitors | 0.37% of 290,000 active; further: potency means the concentration at half of the fitted maximal effect; on the % scale 0 is the no-effect control and ±100 the full control effect
# Target sequence (Q27686 whole entry, looked up): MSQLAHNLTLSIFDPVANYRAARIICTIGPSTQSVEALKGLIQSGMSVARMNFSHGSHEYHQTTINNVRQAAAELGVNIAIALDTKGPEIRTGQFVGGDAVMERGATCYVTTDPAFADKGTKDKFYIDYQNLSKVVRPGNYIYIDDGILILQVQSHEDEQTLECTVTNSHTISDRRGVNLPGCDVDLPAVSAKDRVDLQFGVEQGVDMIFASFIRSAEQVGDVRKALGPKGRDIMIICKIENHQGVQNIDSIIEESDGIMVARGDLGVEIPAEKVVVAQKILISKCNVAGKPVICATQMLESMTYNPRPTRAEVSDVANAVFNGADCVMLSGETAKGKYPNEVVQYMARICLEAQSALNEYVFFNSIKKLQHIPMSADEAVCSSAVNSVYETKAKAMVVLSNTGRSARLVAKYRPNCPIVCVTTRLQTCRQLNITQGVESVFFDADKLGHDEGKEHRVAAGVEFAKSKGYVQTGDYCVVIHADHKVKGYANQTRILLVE
#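 Purified LmPK (0.1 nM) with 0.5 mM PEP and 0.1 mM ADP in imidazole buffer pH 7.2 with MgCl2/KCl, 1 h at room temperature. ATP formed was read by luciferase luminescence and normalized to no-enzyme and uninhibited controls.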
# Shiga toxin inh: Shiga toxin inhibition | Vero cells, Shiga toxin protein synthesis inhibition reporter | inhibition, % at 38.7 µM | 9.2% of 290,000 active | AID 2315; in the data active means inhibition mostly above about 28%, no sharp cut-off; inactive means mostly below about 43%; further: 0% is about no effect
# RE007 growth inh: less growth of the S. pombe RE007 Vpr strain; S. pombe RE007 Vpr strain, BacTiter-Glo ATP luminescence, 24 h; Potency, µM (top dose mostly 92.2 µM), for inactives: at the top dose activity change, negative = less growth, usual class: inhibitors; 0.21% of 360,000 active; active means well fitted falling curve with a large enough effect; inconclusive means small, poorly fitted or top-dose-only effect; inactive means no such curve, though single readings can be large or run the other way; further: potency means the concentration at half of the fitted maximal effect; on the % scale 0 is the no-effect control and ±100 the full control effect; nearly all actives have a fitted effect of over 50% in size
#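 Fission yeast RE007 carrying one integrated HIV-1 vpr copy, seeded at OD 0.01 in PMG+AL medium with 23 nL pinned compound. Grown 24 h at 30 degrees; viability read by BacTiter-Glo luminescence after 5 min.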
# Cycloheximide cs: counter-screen hit for Shiga toxin inhibitors, cycloheximide | cell reporter, cycloheximide protein synthesis inhibition counterscreen | 12% of 300,000 active | max response, %; in the data active means max response mostly above about 13%, no sharp cut-off; inactive means mostly below about 14%; further: read at 38.3 µM for the half of the compounds with a filed dose; 0% is about no effect
# Giardia FBPA inh: Giardia lamblia aldolase inhibition. purified Giardia FBPA. Potency, µM (highest dose often 59.6 µM), without a hit: at the top dose activity, negative = inhibition, actives largely listed as inhibitors. 0.71% of 290,000 active; further: potency means the concentration at half of the fitted maximal effect; on the % scale 0 is the no-effect control and ±100 the full control effect; nearly all actives have a fitted effect of over 55% in size
#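 Giardia FBPA (40 nM reagent) was preincubated 10 min at RT with compound (up to 57.5 uM final), then substrate plus GAPDH/TPI/NAD/arsenate coupling system with diaphorase/resazurin was added; resorufin fluorescence (525/598 nm) was read after 20 min.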
# Active calls of the source: *; ? = inconclusive; nt = no result given; [ ] = dose if it differs, or a comment. Only a selection was taken, and hits are over-represented in it overall. Unless noted, the call rests on the fitted dose curve; in most records, active means well fitted curve in the direction sought with a large enough effect; inconclusive means small, poorly fitted or top-dose-only effect, or another doubt; inactive means no such curve, though single readings can be large; an effect the other way counts as inactive or inconclusive.
SMILES,TbPYK inhibitor,LmPK inh,Shiga toxin inh,RE007 growth inh,Cycloheximide cs,Giardia FBPA inh
COc1ccccc1-n1c(-c2ccc(C)cc2)nc2ccccc2c1=O,3%,0%,48*,-22%,29*,7%
COc1ccc(/C=C2\SC(=S)N(CCC(=O)Nc3ccc(C(=O)O)cc3)C2=O)cc1,5%,4%,nt,-15%,-3,-2%
COc1ccccc1-n1cc(-c2ccc(Br)cc2)[nH]c1=S,-20%,6%,31,2%,17*,10%
COc1ccc(/C=c2\s/c(=C\C(=O)C(C)(C)C)[nH]c2=O)cc1O,-4%,-1%,7,-13%,15*,0%
CCOC(=O)Nc1nnc(CCc2ccccc2)s1,-2%,5%,-2,-5%,-4,15%
O=C(CNS(=O)(=O)c1c(Cl)cccc1Cl)OCc1csc(-c2ccccc2)n1,-3%,2%,12,-14%,18*,2%
Cc1ccc(NC(=O)c2cc(C(C)(C)C)nn2Cc2ccccc2)cc1,0%,8%,4,5%,12*,-4%
CCOc1cc(C=O)ccc1OCCSc1ccc(C)cc1,-12%,3%,26,9%,23,-4%
COc1ccccc1NC(=O)C1=C(C)Nc2c(C(=O)Nc3ccc(F)cc3)cnn2C1c1cccc([N+](=O)[O-])c1 (configuration not stated),-2%,nt,nt,nt,nt,nt
Cc1nn(-c2ccc(Cl)c(Cl)c2)c(=O)c2ccccc12,-4%,-4%,12,?,-5,nt
COc1cccc(N=Nc2c(O)[nH]c(=S)[nH]c2=O)c1,-22%,-26%,47*,-1%,31*,-16%
CC(C)CCn1c(=O)c2sccc2n2c(CCCC(=O)NCc3ccc(F)cc3)nnc12,-5%,nt,nt,nt,nt,nt
Cc1ccc(-c2nc(N/N=C/c3ccncc3)c3ccccc3n2)cc1,-14%,-16%,76*,?,55*,17%
O=C(CN(CC1CCCO1)C(=O)CNS(=O)(=O)c1ccccc1)NCc1ccco1 (configuration not stated),-1%,3%,-6,-5%,-1,12%
CCNc1nc(-c2cc(C)n(Cc3ccco3)c2C)cs1,-8%,16%,104*,-23%,53*,?
CC(=O)Nc1ccc(-c2cc(N)n(-c3ccccc3)n2)cc1,-27%,16µM*,69*,4%,64*,-20%
CCc1ccc(Oc2c(C(F)(F)F)oc3c(CN4CCN(C)CC4)c(O)ccc3c2=O)cc1,3%,nt,nt,nt,nt,nt
CC(C)(C)NC(=O)[C@H]1CC[C@H]2[C@@H]3CC=C4C=C(C(=O)O)CC[C@@]4(C)[C@H]3CC[C@]12C,0%,nt,nt,nt,nt,nt
Cc1cccc(NC(=O)c2ccc([N+](=O)[O-])o2)n1,-2%,2%,33,?,25*,-13%
C/C(=N\NC(=S)NCc1ccccc1)c1ccc(C(C)(C)C)cc1,-18%,-5%,-7,nt,12*,-1%
COc1ccc(-c2nc3ccccc3s2)cc1NC(=O)c1ccc(F)cc1,-8%,nt,nt,nt,nt,nt
CCOc1ccccc1NC(=O)Cn1c(=O)n(C(C)C)c(=O)c2oc3ccccc3c21,-2%,nt,nt,nt,nt,nt
CSc1nc2ccc(NC(=O)c3nn(C(C)C)c(=O)c4ccccc34)cc2s1,6%,-3%,102*,5%,53*,0%
C/C(=N\O)c1ccc2c(c1)CC(C)O2 (configuration not stated),0%,-6%,19,3%,13*,-15%
O=C1C[C@@H](O)[C@@H](O)[C@H]2[C@@H]3C(=O)N(c4cccc(Oc5ccccc5)c4)C(=O)[C@@H]3CC[C@H]12,nt,nt,nt,nt,nt,-1%[12.9 µM]
CC1(C)SC2C(NC(=O)C(c3ccccc3)S(=O)(=O)O)C(=O)N2C1C(=O)O (configuration not stated),-14%,nt,nt,nt,nt,nt
Cc1ccc(NC(=O)c2ccc3c(c2)NC(=O)c2ccccc2S3)c(Cl)c1,-1%,nt,nt,nt,nt,nt
Cc1cc(C)c2c(c1)C1C=CCC1C(C(=O)O)N2 (configuration not stated),nt,nt,-4,nt,10,nt
COC(=O)c1sccc1S(=O)(=O)N(CC(=O)Nc1cc(C)cc(C)c1)c1ccc(Cl)cc1,-2%,nt,nt,nt,nt,nt
COc1ccc(C(=O)OC(C)CN2CCN(C)CC2)cc1 (configuration not stated),-2%,1%,36,1%,12*,?
